# Laboratory results taken from PubChem BioAssay (NCI).
# About 83,000 compounds went through this panel and 20% of them were active in at least one assay; those are over-represented in the sample as a whole.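 Single-concentration screen, 48 h exposure, 96-well plates. Endpoint: percent growth. Below 10 = active.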 A number with no mark means an inactive call. The source made the active and inactive calls.
# Assays:
# Assay in all cases: NCI-60 one-dose screen, 48 h (100 = growth as untreated, 0 = no growth, -100 = all killed)
# Details in all cases: 10 µM unless noted
# [1] = test system: NCI-H23 lung
# [2] = test system: NCI-H226 lung
# [3] = test system: NCI-H322M lung
# [4] = test system: HOP-62 NSCLC
# [5] = test system: NCI-H460 lung
# [6] = test system: HOP-92 NSCLC
# [7] = test system: NCI-H522 lung
# [8] = test system: A549/ATCC NSCLC
# [9] = test system: 786-0 renal
# [10] = test system: COLO 205 colon
# [11] = test system: DU-145 prostate
# [12] = test system: K-562 leukemia
# [13] = test system: MALME-3M melanoma
# [14] = test system: MDA-MB-231 breast
# [15] = test system: RXF 393 renal
# [16] = test system: SF-268 CNS
# [17] = test system: SF-295 CNS
# [18] = test system: SF-539 CNS
# [19] = test system: UACC-257 melanoma
# [20] = test system: M14 melanoma
Compound,growth [1],growth [2],growth [3],growth [4],growth [5],growth [6],growth [7],growth [8],growth [9],growth [10],growth [11],growth [12],growth [13],growth [14],growth [15],growth [16],growth [17],growth [18],growth [19],growth [20]
O=C1CCC(C(=O)NN(c2ccccc2)c2ccccc2)N1 (stereo not given),108%,96.3%,107%,101%,101%,69.6%,96.5%,103%,48.9%,111%,101%,12.2%,104%,110%,118%,83.2%,99%,94.6%,102%,12%
Oc1c(CN2CCCC2)cc(COCc2ccccc2)c2cccnc12,31.3%,18.1%,16.7%,1.77% (active),3.04% (active),14.7%,-2.04% (active),8.85% (active),5.96% (active),71.4%,30.4%,12.2%,30.8%,35.9%,46.5%,23.2%,18.3%,-5.32% (active),-16.1% (active),-2.08% (active)
COc1ccc2c(c1)c(-c1cc(-c3cn(C)c4ccc(OC)cc34)on1)cn2C,84.1%,88%,96.6%,141%,109%,59%,90.2%,109%,102%,112%,114%,98.5%,106%,100%,119%,102%,101%,101%,107%,90.1%
CCOC(=O)c1ccc2c(c1)c1c(C)c3ccncc3c(C)c1n2C,-26.4% (active),-37.1% (active),18.1%,-16.1% (active),-5.22% (active),1.34% (active),-52.6% (active),8.4% (active),16.7%,-44.7% (active),2.93% (active),7.07% (active),-40.9% (active),2.92% (active),-62.3% (active),-7.28% (active),1.65% (active),-0.581% (active),-25.9% (active),-57.2% (active)
O[C@@H](c1cc(C(F)(F)F)nc2c(C(F)(F)F)cccc12)[C@H]1CCCCN1,81.5%,94.6%,71.5%,56.1%,35.6%,12.3%,40%,66%,46.3%,67.9%,65.8%,15.8%,99%,14.5%,55.2%,54.7%,95.7%,85.6%,65.5%,71.6%
COc1cc(Nc2ncccc2NC(=O)c2cn(Cc3cccc(Oc4ccccc4)c3)nn2)cc(OC)c1,83.8%,83%,85.5%,99.7%,102%,98.4%,81%,86%,87.2%,86.5%,86.2%,45.4%,92.3%,66%,74.6%,73.8%,93.4%,93%,104%,67.6%
O=c1[nH]cnc2c1C(c1ccc(Br)cc1)c1sc3c(F)cccc3c1O2 (stereo not given),92.8%,92.2%,88.1%,97.9%,94.7%,49.2%,88.1%,96.3%,105%,102%,100%,94.6%,96.1%,94.5%,101%,91.9%,97.9%,96.4%,106%,101%
CN(CCC#N)c1ccc(/C=C2\NC(=O)NC2=O)cc1,89.5%,96.7%,103%,99.3%,98.4%,79.2%,38.7%,111%,88%,95.8%,124%,107%,113%,101%,113%,117%,112%,91.3%,93.4%,96.4%
CC(C)(CO)N(CCO)CCO,97.3%,94%,95.4%,110%,110%,78.9%,95.9%,114%,102%,123%,118%,101%,105%,104%,104%,104%,108%,97.4%,116%,108%
COc1ccc(Cc2cnc(NC(=O)c3sc4ccccc4c3Cl)s2)cc1,28.4%,49.7%,50.8%,26.3%,4.16% (active),79.8%,-14.2% (active),24.4%,36.7%,10.2%,25%,7% (active),56.6%,41.9%,1.01% (active),52.9%,14.9%,-19.4% (active),49.8%,10.2%
C(/C=C/c1ccccc1)=Nc1ccc(CCc2ccc(N=C/C=C/c3ccccc3)cc2)cc1,85.2%,95.9%,97.6%,98.2%,54.8%,107%,76.6%,104%,106%,101%,25.6%,78.3%,115%,92%,83.8%,104%,73.3%,108%,97.9%,89.9%
CCCCCCCCn1ccc2cc(NC(=O)Cn3cc(CN4CCOCC4)nn3)ccc21,106%,92.3%,96.8%,113%,101%,70.4%,90.4%,98.3%,90.6%,109%,106%,89.1%,100%,90.5%,91.9%,106%,90.1%,104%,104%,91%
C=CC1(C)C(O[Si](C)(C)C(C)(C)C)CC2C3OC(=O)NC31c1cccc3c1[C@H](C(=O)N3C)C2(C)C (stereo not given in full),59.7%,66.7%,78.3%,85.5%,44.7%,29.4%,44.1%,41.7%,73.6%,40.8%,76.2%,34%,64%,43.3%,68.6%,73.6%,46.9%,65.4%,33.1%,48.5%
COc1ccc2c(c1)c(-c1nc(-c3cn(C)c4ncccc34)cs1)cn2CCO,89.4%,70.1%,77.7%,81.2%,74.9%,70.4%,60.5%,79.8%,80%,81.2%,90.9%,25.2%,110%,57%,84.6%,91.1%,74.1%,75%,92.4%,75.1%
Cc1c(Cl)cccc1C(=O)Nc1nc2c(s1)CN(C(=O)Nc1cccc(C(F)(F)F)c1)CC2,21.5%,39.3%,46.6%,37.2%,7.19% (active),38.3%,15.1%,22.5%,29.1%,7.09% (active),16.8%,11.2%,44.5%,32.3%,-7.27% (active),35.2%,26%,-26.9% (active),55.7%,18.2%
